For some of these results: Results with a measured potency or affinity are listed apart.

The source of these data is ChEMBL document CHEMBL3988442, “University of Dundee, Small-Polar-MMV Screening Library” (2021).

Set-up in all cases: scale not given: direction of the effect not stated beside the values
Test [1] deals with Protein translocase subunit SecA (Escherichia coli (strain K12)) (UniProt P10408). The test is described as follows: Assay to Identify E. coli SecA ATPase Inhibitors. The test is classed as functional. The following applies: 30 µM.
For test [2], the target named is T1, Ubiquitin-activating enzyme e1, putative (Leishmania donovani (strain BPK282A1)) (UniProt E9BSI1).
T1 sequence (whole entry): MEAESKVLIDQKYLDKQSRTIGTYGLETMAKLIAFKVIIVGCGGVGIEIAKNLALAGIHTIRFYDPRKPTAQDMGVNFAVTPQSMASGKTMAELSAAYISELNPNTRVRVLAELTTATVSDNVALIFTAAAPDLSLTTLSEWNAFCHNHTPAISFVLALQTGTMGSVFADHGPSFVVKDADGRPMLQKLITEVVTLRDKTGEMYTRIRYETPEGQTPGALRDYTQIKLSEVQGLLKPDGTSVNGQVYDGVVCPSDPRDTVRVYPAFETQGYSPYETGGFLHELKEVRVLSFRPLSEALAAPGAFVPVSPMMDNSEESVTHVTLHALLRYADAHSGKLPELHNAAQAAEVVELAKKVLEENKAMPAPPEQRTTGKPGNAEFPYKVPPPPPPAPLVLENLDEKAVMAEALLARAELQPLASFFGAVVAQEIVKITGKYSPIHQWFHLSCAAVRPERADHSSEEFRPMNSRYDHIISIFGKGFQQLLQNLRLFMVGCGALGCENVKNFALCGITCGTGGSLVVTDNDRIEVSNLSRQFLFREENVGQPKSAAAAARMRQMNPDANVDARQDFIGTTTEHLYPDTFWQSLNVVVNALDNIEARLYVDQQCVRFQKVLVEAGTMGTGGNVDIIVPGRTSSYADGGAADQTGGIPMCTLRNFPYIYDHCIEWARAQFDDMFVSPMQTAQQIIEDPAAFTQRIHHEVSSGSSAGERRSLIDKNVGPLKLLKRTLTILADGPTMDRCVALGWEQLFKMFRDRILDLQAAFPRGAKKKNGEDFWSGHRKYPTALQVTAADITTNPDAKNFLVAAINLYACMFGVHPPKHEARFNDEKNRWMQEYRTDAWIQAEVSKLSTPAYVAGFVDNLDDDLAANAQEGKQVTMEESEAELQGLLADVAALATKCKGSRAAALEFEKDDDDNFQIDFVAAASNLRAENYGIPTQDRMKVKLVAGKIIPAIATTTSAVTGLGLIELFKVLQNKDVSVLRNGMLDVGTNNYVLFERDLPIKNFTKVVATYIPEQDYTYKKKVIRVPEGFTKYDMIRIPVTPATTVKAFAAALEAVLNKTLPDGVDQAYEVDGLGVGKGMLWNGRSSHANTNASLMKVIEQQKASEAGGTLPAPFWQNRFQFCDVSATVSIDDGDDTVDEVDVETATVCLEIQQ
The test is described as follows: Leishmania donovani Ubiquitin Activating Enzyme (LdE1). The test is classed as functional. The following applies: 30 µM.

For test [3], the target named is AMP-activated protein kinase, AMPK (Homo sapiens) (UniProt P54646+O43741+P54619+Q9UGJ0+Q9Y478+Q13131+Q9UGI9). The test can be described thus: AMP-dependent Kinase enzyme assay. An in vitro enzyme assay that detects ADP turnover that is directly proportional to AMPK activity. This uses naive AMPK that is activated during the assay with MK-8722. The following applies: 30 µM. The test is classed as functional.

The target in test [4] is Sialic acid-binding Ig-like lectin 9 (Homo sapiens) (UniProt Q9Y336). The test can be described thus: Hs-Siglec9 ALPHAscreen SOP 20170721. The following applies: 10 µM.
The next test deals with Trypanosoma cruzi. The test is described as follows: Trypanosoma cruzi phosphomannomutase and mannose-1-phosphate guanylyltransferase assay. Type of test: functional. The following applies: 10 µM.
For test [5], the target named is T2, Arginase-2, mitochondrial (Homo sapiens) (UniProt P78540).
T2 sequence (whole entry): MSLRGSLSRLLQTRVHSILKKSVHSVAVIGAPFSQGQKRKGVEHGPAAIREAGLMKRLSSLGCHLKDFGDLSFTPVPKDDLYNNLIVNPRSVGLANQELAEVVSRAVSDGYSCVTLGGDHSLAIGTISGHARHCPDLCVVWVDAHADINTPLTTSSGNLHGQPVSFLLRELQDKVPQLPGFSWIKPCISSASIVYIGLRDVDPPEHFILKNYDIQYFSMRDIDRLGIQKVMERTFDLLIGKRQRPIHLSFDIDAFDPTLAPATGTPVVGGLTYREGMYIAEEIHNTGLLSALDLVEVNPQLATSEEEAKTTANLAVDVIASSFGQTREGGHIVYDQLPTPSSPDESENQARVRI
The test can be described thus: in vitro enzyme assay to detect the production of urea directly proportional to the activity of Arginase II. Further: in the data most compounds retested in dose-response had high values. The test is classed as functional. The following applies: 33.3 µM.

Test [6] has as its target T3, Proteasome subunit beta (Trypanosoma cruzi) (UniProt O96673).
T3 sequence (whole entry): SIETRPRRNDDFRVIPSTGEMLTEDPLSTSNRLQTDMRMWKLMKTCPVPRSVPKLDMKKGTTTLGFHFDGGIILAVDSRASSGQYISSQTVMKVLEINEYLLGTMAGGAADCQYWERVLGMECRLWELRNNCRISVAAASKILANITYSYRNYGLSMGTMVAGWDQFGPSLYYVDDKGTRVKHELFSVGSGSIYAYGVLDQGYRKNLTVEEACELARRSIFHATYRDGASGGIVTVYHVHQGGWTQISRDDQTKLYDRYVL
The test is described as follows: Trypanosoma cruzi proteasome chymotrypsin-like activity (TcProtChymo) assay. Further: in the data most compounds retested in dose-response had high values. Type of test: functional. The following applies: 9.37 µM.

For a further test, the species on record is Homo sapiens. The test can be described thus: To identify inhibition of the IFN signalling (Jak-Stat) pathway via expression of an eGFP reporter gene under the control of an IFN-stimulated response element (ISRE) containing MxA promoter. The following applies: 30 µM. Type of test: functional.
Test [7] concerns the target T4, Tyrosyl-tRNA synthetase, putative (Trypanosoma cruzi (strain CL Brener)) (UniProt Q4DSP6).
T4 sequence (whole entry): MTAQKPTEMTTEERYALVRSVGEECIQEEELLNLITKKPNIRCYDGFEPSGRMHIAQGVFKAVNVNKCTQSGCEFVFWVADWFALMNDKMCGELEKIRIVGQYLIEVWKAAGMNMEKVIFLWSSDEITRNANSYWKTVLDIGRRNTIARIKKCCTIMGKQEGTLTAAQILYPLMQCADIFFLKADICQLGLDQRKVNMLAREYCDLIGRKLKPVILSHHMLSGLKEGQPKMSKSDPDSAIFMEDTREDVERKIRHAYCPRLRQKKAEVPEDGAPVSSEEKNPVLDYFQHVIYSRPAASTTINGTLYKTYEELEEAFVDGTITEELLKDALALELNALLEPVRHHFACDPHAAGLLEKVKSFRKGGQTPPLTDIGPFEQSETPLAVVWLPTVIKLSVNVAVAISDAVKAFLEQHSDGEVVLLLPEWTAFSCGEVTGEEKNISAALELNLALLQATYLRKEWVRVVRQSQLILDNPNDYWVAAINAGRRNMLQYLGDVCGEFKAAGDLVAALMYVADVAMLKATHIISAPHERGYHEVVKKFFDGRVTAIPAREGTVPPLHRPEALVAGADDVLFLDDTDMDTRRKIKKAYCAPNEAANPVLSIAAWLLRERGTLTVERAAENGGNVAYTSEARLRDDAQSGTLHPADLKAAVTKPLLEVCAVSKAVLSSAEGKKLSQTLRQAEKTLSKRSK
The test can be described thus: Trypanosoma cruzi tyrosyl tRNA synthetase (TcYRS) _High Tyrosine SOP. Further: in the data most compounds retested in dose-response had high values. Type of test: functional. The following applies: 30 µM.

In test [8] the target is T4, Tyrosyl-tRNA synthetase, putative (Trypanosoma cruzi (strain CL Brener)). The test is described as follows: Trypanosoma cruzi tyrosyl tRNA synthetase (TcYRS) SOP. Type of test: functional. The following applies: 30 µM.
For test [9], the target named is Chromo domain-containing protein 1 (Saccharomyces cerevisiae (strain ATCC 204508 / S288c) (Baker's yeast)) (UniProt P32657). The test is described as follows: ScCHD-1 Enzyme Inhibition Assay. Further: in the data most compounds retested in dose-response had high values. Type of test: functional. The following applies: 30 µM.
Sequence of Chromo domain-containing protein 1 (Saccharomyces cerevisiae (strain ATCC 204508 / S288c) (Baker's yeast)) (P32657 whole entry, the tested form may be a part): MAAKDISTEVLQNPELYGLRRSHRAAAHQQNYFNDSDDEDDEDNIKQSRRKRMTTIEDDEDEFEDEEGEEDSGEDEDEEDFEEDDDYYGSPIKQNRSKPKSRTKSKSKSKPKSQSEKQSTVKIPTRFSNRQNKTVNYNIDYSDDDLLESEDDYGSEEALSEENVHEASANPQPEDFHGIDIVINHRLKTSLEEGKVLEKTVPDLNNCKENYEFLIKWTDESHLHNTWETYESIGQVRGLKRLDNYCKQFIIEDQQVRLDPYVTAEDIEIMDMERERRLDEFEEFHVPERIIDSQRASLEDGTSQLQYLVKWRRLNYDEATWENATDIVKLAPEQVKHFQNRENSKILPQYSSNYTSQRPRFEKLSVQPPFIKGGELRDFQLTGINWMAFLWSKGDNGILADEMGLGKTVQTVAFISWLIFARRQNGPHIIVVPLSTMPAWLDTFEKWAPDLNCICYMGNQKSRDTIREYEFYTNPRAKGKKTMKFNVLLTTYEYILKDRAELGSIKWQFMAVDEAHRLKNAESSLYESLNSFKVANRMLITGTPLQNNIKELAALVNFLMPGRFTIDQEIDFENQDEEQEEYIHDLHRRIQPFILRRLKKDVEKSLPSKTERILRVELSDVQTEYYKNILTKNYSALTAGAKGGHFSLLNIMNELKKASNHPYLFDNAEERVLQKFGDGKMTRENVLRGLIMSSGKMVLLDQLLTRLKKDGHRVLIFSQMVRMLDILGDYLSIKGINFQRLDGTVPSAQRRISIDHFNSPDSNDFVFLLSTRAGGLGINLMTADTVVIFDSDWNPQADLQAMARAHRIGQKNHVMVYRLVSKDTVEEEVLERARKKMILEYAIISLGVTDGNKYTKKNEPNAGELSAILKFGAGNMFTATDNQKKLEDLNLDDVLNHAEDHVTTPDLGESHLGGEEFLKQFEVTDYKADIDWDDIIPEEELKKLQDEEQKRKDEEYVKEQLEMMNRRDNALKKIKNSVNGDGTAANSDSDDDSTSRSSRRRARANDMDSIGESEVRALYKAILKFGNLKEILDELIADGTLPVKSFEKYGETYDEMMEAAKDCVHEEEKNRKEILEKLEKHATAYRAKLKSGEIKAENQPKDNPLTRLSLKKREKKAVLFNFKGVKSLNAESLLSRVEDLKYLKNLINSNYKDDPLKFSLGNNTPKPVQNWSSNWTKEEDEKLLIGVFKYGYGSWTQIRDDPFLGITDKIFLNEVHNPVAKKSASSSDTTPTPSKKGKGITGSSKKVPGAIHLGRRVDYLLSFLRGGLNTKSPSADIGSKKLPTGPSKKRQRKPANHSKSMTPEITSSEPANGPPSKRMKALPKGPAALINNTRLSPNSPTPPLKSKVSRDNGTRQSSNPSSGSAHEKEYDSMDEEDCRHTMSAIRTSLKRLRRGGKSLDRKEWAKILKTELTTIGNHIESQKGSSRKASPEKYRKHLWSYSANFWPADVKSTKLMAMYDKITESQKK

Sequence of Protein translocase subunit SecA (Escherichia coli (strain K12)) (P10408 whole entry): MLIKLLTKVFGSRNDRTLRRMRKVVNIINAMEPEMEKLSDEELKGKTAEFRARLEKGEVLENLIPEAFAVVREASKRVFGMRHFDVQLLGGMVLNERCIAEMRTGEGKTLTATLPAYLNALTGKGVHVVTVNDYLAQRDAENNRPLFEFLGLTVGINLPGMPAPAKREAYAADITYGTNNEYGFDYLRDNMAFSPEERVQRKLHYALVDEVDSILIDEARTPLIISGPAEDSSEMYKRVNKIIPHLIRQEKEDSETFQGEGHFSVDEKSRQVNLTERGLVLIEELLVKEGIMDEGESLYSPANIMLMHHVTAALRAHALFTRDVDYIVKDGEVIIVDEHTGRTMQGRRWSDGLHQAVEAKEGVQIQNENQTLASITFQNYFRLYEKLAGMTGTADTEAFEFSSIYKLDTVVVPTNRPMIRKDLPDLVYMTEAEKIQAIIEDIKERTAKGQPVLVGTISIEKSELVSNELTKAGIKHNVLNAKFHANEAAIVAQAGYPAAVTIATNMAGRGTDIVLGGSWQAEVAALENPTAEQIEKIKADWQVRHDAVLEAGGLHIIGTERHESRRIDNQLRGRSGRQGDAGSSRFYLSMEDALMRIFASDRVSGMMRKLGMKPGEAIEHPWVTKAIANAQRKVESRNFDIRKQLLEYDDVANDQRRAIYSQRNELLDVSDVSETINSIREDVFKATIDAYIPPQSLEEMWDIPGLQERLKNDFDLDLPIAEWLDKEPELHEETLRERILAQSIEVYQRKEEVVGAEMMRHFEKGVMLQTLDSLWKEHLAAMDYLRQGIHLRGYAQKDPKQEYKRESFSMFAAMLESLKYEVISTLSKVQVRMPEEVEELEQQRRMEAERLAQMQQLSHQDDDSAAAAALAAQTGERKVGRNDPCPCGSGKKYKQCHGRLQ
Sequence of Sialic acid-binding Ig-like lectin 9 (Homo sapiens) (Q9Y336 whole entry): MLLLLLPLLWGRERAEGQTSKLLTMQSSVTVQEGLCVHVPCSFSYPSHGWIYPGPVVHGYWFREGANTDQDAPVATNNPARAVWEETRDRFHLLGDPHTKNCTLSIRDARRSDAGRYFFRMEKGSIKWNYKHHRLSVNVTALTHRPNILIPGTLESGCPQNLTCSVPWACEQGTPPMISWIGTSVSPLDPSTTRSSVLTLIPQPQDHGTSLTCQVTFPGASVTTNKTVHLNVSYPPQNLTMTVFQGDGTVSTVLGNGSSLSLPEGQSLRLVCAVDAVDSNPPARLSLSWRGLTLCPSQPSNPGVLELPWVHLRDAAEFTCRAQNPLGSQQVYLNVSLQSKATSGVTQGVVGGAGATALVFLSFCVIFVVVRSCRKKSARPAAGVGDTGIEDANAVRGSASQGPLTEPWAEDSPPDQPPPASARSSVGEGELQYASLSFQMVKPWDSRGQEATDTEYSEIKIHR

In the case of `CC(=O)c1cc(CC(=O)NCc2c(F)cccc2F)cs1`, the Percent Effect is 2.08% in [1]; 5.41% in [2]; -0.986% in test [3]; 2.88% in test [4]; 4.44% in the test on Trypanosoma cruzi; 10.5% in [5]. Further, the Percent Effect in test [6] turned out to be 2.76%; in the test filed under Homo sapiens, 17.2%; in test [7] it was 0.529%; in test [8], 7.32%; in test [9], 0.311%.

Turning to `Cc1cc(C)n(CC2CCCN2C(=O)c2c[nH]c3ncccc23)n1` (stereo not drawn), the Percent Effect was -3.09% in [1]; -2.7% in test [2]; 10.7% in test [3]; 5.96% in [4]; -4.18% with Trypanosoma cruzi; 4.99% in test [5]. Besides, the Percent Effect in test [6] is -3.05%; in the test filed under Homo sapiens, 24.1%; in test [7], -0.99%; in [8], -6.1%; in test [9] it was 12.6%.

Turning to `Cc1cc(N2CCN(Cc3ccc(C)o3)CC2)cc(C)n1`, the Percent Effect was -4.6% in [1]; 5.33% in test [2]; -0.471% in test [3]; 15% in [4]; 1.46% in the test with Trypanosoma cruzi; 2.08% in test [5]. For the same compound, the Percent Effect was 20.2% in [6]; 2.05% in the test filed under Homo sapiens; 8.2% in [7]; 16.1% in test [8]; -6.19% in test [9].

Consider `CCCS(=O)(=O)N1CCO[C@H]2[C@H](OCc3ccccn3)CC[C@@H]21`, for which the Percent Effect is -9.04% in test [1]; 8.11% in test [2]; -5.79% in [3]; -1.28% in test [4]; -0.977% in the test with Trypanosoma cruzi; 5% in [5]. For the same compound, the Percent Effect is 10.1% in test [6]; 5.42% in the test listed under Homo sapiens; 10.9% in test [7]; 15.8% in test [8]; -2.32% in test [9].

`O=C(COCc1nc(-c2ccncc2)no1)NC1CCCCC1`: the Percent Effect is -6.1% in test [1]; 7.79% in test [2]; 1.21% in [3]; 9.68% in [4]; 2.46% in the test with Trypanosoma cruzi; 0% in [5]. Further, the Percent Effect in test [6] is 7.65%; in the test filed under Homo sapiens, 5.36%; in test [7] it was 7.53%; in [8] it was 13.6%; in test [9] it was -2.34%.

For the compound `CCN1CCC2(CC1)CC(NC(=O)NC)c1cc(C)ccc12` (stereo not drawn), the Percent Effect in test [1] was -3.84%; in test [2], 13.3%; in [3], 6.34%; in [4], 6.37%; with Trypanosoma cruzi it was 5.21%; in test [5] it was -56.5%. Moreover, the Percent Effect in test [6] is 10.9%; in the test filed under Homo sapiens it was -24.6%; in test [7], 4.17%; in test [8] it was 7.5%; in test [9], -5.82%.

As for `Cc1cncc(C2CCCN(C(=O)c3scnc3C)C2)n1` (stereo not drawn), the Percent Effect in [1] is -5.85%; in test [2], 1.35%; in [3], 3.8%; in [4], 2.37%; with Trypanosoma cruzi, 0.395%; in test [5], -2.09%. Besides, the Percent Effect in test [6] is 7.33%; in the test listed under Homo sapiens, 2.09%; in test [7] it was 3.23%; in [8] it was 11.7%; in test [9], -22.3%.

For `Cn1cc(NC(=O)Cn2c(CS(C)(=O)=O)nc3ccccc32)cn1`, the Percent Effect in test [1] was -2.27%; in test [2], 7.89%; in test [3], 3.88%; in test [4], 2.76%; in the test on Trypanosoma cruzi, 0.0974%; in test [5], -1.18%. Moreover, the Percent Effect is 12.6% in test [6]; -13.6% in the test filed under Homo sapiens; 3.19% in test [7]; 13% in [8]; -3.67% in [9].
